The record followed here is PubChem BioAssay AID743314 (Broad Institute, 2014).

Entries with a potency or affinity are not part of this list. Records with an inconclusive call do not appear. The source made the active and inactive calls.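 Rule for the calls: active = fitted half-maximal concentration no higher than twice the top tested dose, in every repeat run; inconclusive = repeat runs disagree, poor fit, or flat partial inhibition; inactive = the rest.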

This experiment deals with Endoplasmic reticulum aminopeptidase 1 (Homo sapiens) (UniProt Q9NZ08). In words: ERAP1 aminopeptidase inhibitors, dose response, biochemical, cherry-pick, set 2, plate reader (AID 743314). The conditions noted are these: Recombinant ERAP1, Leu-AMC fluorescence, 60 min; series mostly up to 11 µM.
Chain of Endoplasmic reticulum aminopeptidase 1 (Homo sapiens) (Q9NZ08 whole entry, looked up): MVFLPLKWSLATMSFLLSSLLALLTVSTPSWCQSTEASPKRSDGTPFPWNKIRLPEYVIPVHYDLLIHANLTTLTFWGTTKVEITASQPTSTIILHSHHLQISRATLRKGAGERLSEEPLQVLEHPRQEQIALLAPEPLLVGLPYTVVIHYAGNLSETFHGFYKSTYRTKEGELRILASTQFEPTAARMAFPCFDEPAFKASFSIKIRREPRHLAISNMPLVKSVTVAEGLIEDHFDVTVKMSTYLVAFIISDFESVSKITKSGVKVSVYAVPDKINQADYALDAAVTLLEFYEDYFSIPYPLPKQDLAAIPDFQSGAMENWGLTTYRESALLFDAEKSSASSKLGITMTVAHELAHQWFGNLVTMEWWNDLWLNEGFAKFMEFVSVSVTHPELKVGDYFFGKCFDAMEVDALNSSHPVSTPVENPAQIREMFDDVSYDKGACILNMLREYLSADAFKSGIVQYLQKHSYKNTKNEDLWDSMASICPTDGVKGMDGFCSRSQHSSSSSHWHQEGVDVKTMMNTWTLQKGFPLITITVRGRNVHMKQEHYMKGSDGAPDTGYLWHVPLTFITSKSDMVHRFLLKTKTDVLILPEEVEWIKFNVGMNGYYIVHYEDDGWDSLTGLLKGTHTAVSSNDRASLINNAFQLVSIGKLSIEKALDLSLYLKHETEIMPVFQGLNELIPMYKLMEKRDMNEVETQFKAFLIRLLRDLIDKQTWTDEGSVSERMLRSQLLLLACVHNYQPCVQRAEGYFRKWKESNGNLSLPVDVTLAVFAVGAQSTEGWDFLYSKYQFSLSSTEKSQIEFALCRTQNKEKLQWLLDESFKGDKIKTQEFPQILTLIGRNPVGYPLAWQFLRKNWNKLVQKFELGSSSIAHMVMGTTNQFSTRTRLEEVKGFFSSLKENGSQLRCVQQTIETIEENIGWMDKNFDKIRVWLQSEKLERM
With `COc1ccc(CCOC(=O)CNC(=O)c2ccc(Cl)cc2Cl)cc1`, the outcome was inactive.
Consider `CCN(C(=O)COC(=O)c1cnc(C)cn1)C1CCS(=O)(=O)C1` (stereo not drawn), for which the outcome was inactive.
Next, `Cc1ccc(Cl)cc1NC(=O)CCC(=O)O`: “inactive”.
